Screening results: PubChem BioAssay, Buhrlage Lab, Dana-Farber Cancer Institute and Novartis Institutes for BioMedical Research (Cambridge, Mass)
The list is not random: actives were taken first. Their share in the collection is about 11%.
USP17 inh: inhibitors of human USP17 deubiquitinase. purified USP17, Ub-rhodamine cleavage fluorescence, 3 h. inhibition, % at 50 µM. AID 1645855, 2021. 47,000 compounds, 6.5% hits. Ubiquitin carboxyl-terminal hydrolase 17-like protein 5 (Homo sapiens), A8MUK1
Target sequence (A8MUK1 whole entry, looked up): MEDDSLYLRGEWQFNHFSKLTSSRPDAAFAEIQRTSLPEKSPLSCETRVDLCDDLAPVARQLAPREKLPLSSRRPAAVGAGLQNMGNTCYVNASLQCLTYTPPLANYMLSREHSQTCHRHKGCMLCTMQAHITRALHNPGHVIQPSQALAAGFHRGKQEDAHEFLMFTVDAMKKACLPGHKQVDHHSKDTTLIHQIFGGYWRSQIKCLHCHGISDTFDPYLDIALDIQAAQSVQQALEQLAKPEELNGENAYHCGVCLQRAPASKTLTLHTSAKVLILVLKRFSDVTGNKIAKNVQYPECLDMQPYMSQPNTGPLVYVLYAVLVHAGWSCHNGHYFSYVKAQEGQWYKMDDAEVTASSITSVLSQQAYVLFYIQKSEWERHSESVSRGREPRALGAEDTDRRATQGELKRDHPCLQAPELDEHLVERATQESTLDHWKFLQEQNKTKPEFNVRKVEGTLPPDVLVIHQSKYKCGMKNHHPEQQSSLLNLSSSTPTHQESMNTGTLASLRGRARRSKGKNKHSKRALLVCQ
USP30 inh: inhibitors of human USP30 deubiquitinase; Ubiquitin carboxyl-terminal hydrolase 30 (Homo sapiens), Q70CQ3; purified USP30, Ub-rhodamine cleavage fluorescence; inhibition, % at 25 µM; 47,000 compounds, 5.3% hits
USP28 inh: inhibitors of human USP28 deubiquitinase; purified USP28, Ub-rhodamine cleavage fluorescence, 30 min; 47,000 compounds, 3% hits; Ubiquitin carboxyl-terminal hydrolase 28 (Homo sapiens), Q96RU2; inhibition, % at 25 µM
OTUD3 inh: inhibitors of human OTUD3 deubiquitinase; 47,000 compounds, 0.7% hits; inhibition, % at 25 µM; purified OTUD3, Ub-rhodamine fluorescence, 2 h; OTU domain-containing protein 3 (Homo sapiens), Q5T2D3
Numbers without * were called inactive; i = inactive; nt = not tested or not shown. Rule as the data show it: active = inhibition above about 30%; inactive = the rest.

SMILES	USP17 inh	USP30 inh	USP28 inh	OTUD3 inh
Cc1cc(C)c(N(C(=O)CN2C(=O)c3ccccc3S2(=O)=O)C(C(=O)NCC2CCCO2)c2ccc(F)cc2)c(C)c1 (stereo not drawn)	9	13	7	1
COc1cc(NC(=O)Cn2nc(-c3ccc(F)cc3)ccc2=O)ccc1-n1cnnn1	79*	43*	15	19
COc1cc2c(oc(=O)c3cc(C)cc(OC)c32)c2c([C@@H]3OC(C)[C@@H](O)[C@@](C)(O)C3O)ccc(O)c12 (stereo partly drawn)	79*	-51	15	-4
Cc1cccc(C(=O)NCc2nnc(SCC(=O)N3CCOCC3)n2C)c1	-4	-5	-6	0
Cn1c(=O)c(C(=O)Nc2ccc(Br)cc2)nc2ccccc21	12	34*	13	7
Cc1ccc(NC(=O)c2nnn(CC(=O)Nc3cccc(C)c3C)c2N)cc1C	27	38*	27	23
CCN1CCN(C(=O)CCCN(c2ccccc2)S(C)(=O)=O)CC1	62*	35*	22	15
COCCCNS(=O)(=O)c1ccc(NC(=O)C2CC(=O)N(c3ccc(C)cc3)C2)cc1 (stereo not drawn)	-18	7	0	2
O=C(Nc1cccc(N2CCCC2=O)c1)c1cccc2cccnc12	56*	12	-1	0
C[C@@H](NC(=O)[C@H](Cc1ccccc1)NC(=O)N1CCn2c1nc1ccccc12)C(=O)O	9	-9	-7	-2
C[C@]12C(=O)N(c3ccc(C(=O)NCc4ccc(F)cc4)cc3)C(=O)N1CCc1c2[nH]c2ccccc12	35*	52*	15	16
Cc1noc(-c2cc(=O)n(CC(=O)Nc3ccc(F)cc3F)c3ccccc23)n1	19	15	4	4
CCn1c(=O)c(-c2ccc(C(=O)Nc3ccccc3F)cc2)nc2cccnc21	48*	10	7	5
CCOc1cc(C2C3=C(CC(C)(C)CC3=O)Nc3onc(C)c32)ccc1O (stereo not drawn)	51*	45*	12	17
O=C(NCc1ccc2c(c1)OCO2)c1cc(-c2cc(Cl)ccc2O)n[nH]1	28	77*	26	7
CCc1nc(-c2cccc(NC(=O)C3CC(=O)N(c4ccc(C)c(C)c4)C3)c2)no1 (stereo not drawn)	60*	60*	27	27
COc1ccc(/C=C2\CSc3sccc3C2=O)cc1	20	21	50*	11
Cn1c(=O)c2c(nc3n(CCc4ccccc4)c(-c4ccccc4)cn23)n(C)c1=O	0	41*	19	10
COc1cc(OC)cc(-n2c(=O)c3sccc3n(CC(=O)Nc3ccc(C)cc3)c2=O)c1	62*	20	8	5
COc1ccc(CNC(=O)c2cccc(N3C(=O)N4CCc5c([nH]c6ccccc56)[C@@]4(C)C3=O)c2)cc1	0	0	-7	-15
CCCCCn1c(Sc2ccc(C)cc2)nc2c1c(=O)[nH]c(=O)n2C	34*	53*	18	18
O=c1oc2ccccc2cc1-c1nc(-c2ccc(Oc3ccccc3)cc2)cs1	42*	-127	36*	-29
COc1cccc(-c2cc(CC(=O)NCc3c(F)cccc3F)no2)c1	45*	27	18	11
COc1ccc(C2C(C(=O)NCc3ccccc3)=C(C)Nc3ncnn32)cc1 (stereo not drawn)	-15	-5	-8	-3
CSCC[C@H](NC(=O)[C@H](Cc1ccccc1)n1c(=O)[nH]c2ccccc2c1=O)C(=O)N[C@H](Cc1ccccc1)C(=O)O	0	9	-4	-3
SMILES	USP17 inh	USP30 inh	USP28 inh	OTUD3 inh
COc1ccc(S(=O)(=O)NCCSc2ccccc2)cc1	8	9	15	19
O=C(NCCc1cccc(F)c1)c1nc2c(s1)CCCN2C(=O)C1CC1	-9	12	37*	3
CSc1ccccc1NC(=O)c1ccc(N2CCOCC2)nn1	nt	5	-9	-1
CC(C)=CCc1cc(OC2OC(CO)C(O)C(O)C2O)ccc1O (stereo not drawn)	5	6	0	-4
Cc1noc(-c2c(C)[nH]c(C)c2S(=O)(=O)NCc2ccccc2F)n1	9	22	8	13
CC(C)c1nc(CNC(=O)C2CCCCC2)no1	37*	10	6	4
CCN1CCC2(CC1)NC(=O)N(C1CCN(C(=O)Cc3cccc(C)c3)CC1)C2=O	7	5	7	3
Cc1c(-c2nc(-c3ccccc3Cl)no2)nnn1-c1cccc(F)c1	36*	62*	27	24
Cc1ccc(NC(=O)Cn2cnc(S(=O)(=O)N3CCOCC3)c2)cc1Cl	nt	-2	-12	-8
c1ccc(-c2cn(-c3ccccc3)c3ncnc(NC4CC4)c23)cc1	-7	4	35*	-14
CC1Cc2cc(S(=O)(=O)N3CCCCCC3)ccc2N1C(=O)C1CC1 (stereo not drawn)	-6	-7	17	-2
Cc1ccnc(NC(=O)c2ccn(COc3ccccc3Cl)n2)c1	18	32*	16	-1
COc1ccc(Cl)c(NC(=O)C2CC(=O)Nc3cc(C)nn32)c1 (stereo not drawn)	15	12	8	8
COc1ccccc1NC(=O)COc1ccccc1-c1noc(COc2ccc(C)cc2)n1	-5	-30	-7	-2
O=C(Cc1ccccc1)NCC(c1ccc(Cl)cc1)N1CCOCC1 (stereo not drawn)	-2	13	5	6
COc1ccc(CC(=O)N2CCC3(CC2)N=C(c2ccc(C)cc2)C(=O)N3)cc1OC	2	-2	-2	0
O=C(Nc1cnn(-c2ncncc2N2CCCCC2)c1)C1CCCCC1	-10	-5	4	0
O=C(Nc1ccc(F)cc1)Nc1ccccc1OCc1cc(=O)n2ccccc2n1	41*	46*	31*	33*
Cc1cc2c(=O)n3c(nc2s1)CCN(C(=O)c1cscn1)CC3	-6	9	7	1
COc1cccc2cc(C(=O)NCc3cnn4ccccc34)oc12	-3	-32	-19	-17
COC(=O)c1ccc(COC(=O)C(Cc2c[nH]c3ccccc23)NC(=O)c2ccc(F)cc2)cc1 (stereo not drawn)	13	25	10	14
O=C(COc1cccnc1[N+](=O)[O-])N1CCC(Cc2ccccc2)CC1	-14	26	-4	-1
CC(C)c1cnn2c(NCc3ccccc3)cc(NCCCCCCN)nc12	-8	37*	40*	-8
Fc1cccc(Nc2nc(-c3ccccn3)nc3ccccc23)c1	43*	25	7	-3
CC(=O)Nc1cc(C(=O)NC(C)c2ccccc2)c2ccc(C)nc2c1 (stereo not drawn)	-4	-74	-11	-16
COc1ccccc1CNC(=O)[C@@H]1Cc2c([nH]c3ccccc23)C2c3ccccc3C(=O)N21 (stereo partly drawn)	-21	-107	-22	-21
O=C(c1ccccn1)N1CC[C@@H]2CN(CCc3ccccc3)S(=O)(=O)[C@@H]2CC1	8	22	8	14
